Hits are enriched below; roughly 3.3% of the tested compounds scored in any of these assays.
Tau ThT inhib: blocks human tau fibril formation measured by thioflavin T; AID 1460; 2.1% of 270,000 active; recombinant tau K18 P301L, heparin-induced fibrillization, ThT fluorescence; P10636; Potency, µM (highest dose often 57.4 µM), hits mostly inhibitors; further: nearly all actives have a fitted effect of over 55% in size
Target sequence (P10636 561-689 P618L limits assumed): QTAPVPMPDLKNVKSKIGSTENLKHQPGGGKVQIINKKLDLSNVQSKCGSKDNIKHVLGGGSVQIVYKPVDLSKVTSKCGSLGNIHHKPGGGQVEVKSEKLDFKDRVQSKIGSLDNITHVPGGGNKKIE
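Heparin-induced fibrillization of the P301L-mutant K18 repeat-domain fragment of human tau was followed by ThT binding in quantitative high-throughput format.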
KinaseGlo FLuc: blocks Kinase-Glo luciferase, a counter-screen artifact. 0.28% of 200,000 active. Q27757. AID 1379. Kinase-Glo luciferase, ATP luminescence, 8 min. Potency, µM (doses to about 38.3 µM), most hits filed as inhibitors; further: nearly all actives have a fitted effect of over 60% in size
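Inhibition of Kinase-Glo luciferase light generation was assessed at 10 uM ATP in pH 7.2 imidazole buffer, with luminescence measured after eight minutes at ambient temperature.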
Tau FP inhib: inhibitors of human tau fibril formation | P10636 | K18 P301L tau heparin fibrillization, Alexa594 FP, 6 h | Potency, µM (titrated, usually from 57.7 µM), actives largely listed as inhibitors | 0.39% of 280,000 active; further: nearly all actives have a fitted effect of over 55% in size
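K18 P301L tau (15 uM unlabeled/0.24 uM Alexa 594-labeled, final) + compound + heparin 20 uM final; 100 mM NaOAc pH 7; 6 hr 37 C; ThT 30 uM final added, 1 hr RT; FP ex 555/em 632 nm.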
Tau fluor cs: counter-screen for tau fibril formation inhibitors. 0.93% of 280,000 active. Potency, µM (series often up to 57.7 µM). tau K18 P301L (four-repeat tau fragment) Alexa594 fluorescence, heparin fibrillization; further: nearly all actives have a fitted effect of over 55% in size
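Human K18 P301L tau (15 uM unlabeled plus 0.24 uM Alexa 594-labeled, final) in 100 mM sodium acetate pH 7 was mixed with compound and 20 uM heparin and incubated 6 hr at 37 C.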
NPSR antag: antagonists of human neuropeptide S receptor cAMP signaling; Q6W5P4; CHO-NPSR cells, cAMP TR-FRET, antagonist mode; Potency, µM (highest dose often 38.3 µM), hits mostly inhibitors; 1% of 220,000 active; AID 1461; further: nearly all actives have a fitted effect of over 50% in size
Target sequence (Q6W5P4 whole entry, looked up): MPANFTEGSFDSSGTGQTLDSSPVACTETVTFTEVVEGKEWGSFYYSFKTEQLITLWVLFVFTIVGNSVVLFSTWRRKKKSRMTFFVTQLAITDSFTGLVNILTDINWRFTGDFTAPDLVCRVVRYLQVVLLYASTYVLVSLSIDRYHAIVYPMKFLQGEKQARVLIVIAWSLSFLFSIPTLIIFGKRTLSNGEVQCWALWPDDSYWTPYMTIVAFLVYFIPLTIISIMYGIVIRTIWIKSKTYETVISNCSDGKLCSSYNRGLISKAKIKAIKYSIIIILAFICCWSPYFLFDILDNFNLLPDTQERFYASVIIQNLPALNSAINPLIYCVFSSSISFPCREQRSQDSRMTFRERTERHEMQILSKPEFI
Hits are given with their value; n = inactive; u = inconclusive; x = no result shown; [ ] = another dose, or the depositor's remark. The call rests on the fitted dose curve; in most records, active means well fitted curve in the direction sought with a large enough effect; inconclusive means small, poorly fitted or top-dose-only effect, or another doubt; inactive means no such curve, though single readings can be large; an effect the other way counts as inactive or inconclusive.

SMILES	Tau ThT inhib	KinaseGlo FLuc	Tau FP inhib	Tau fluor cs	NPSR antag
COc1ccc(-n2ccnc(NCc3cccs3)c2=O)cc1	n	x	n	n	x
Cc1ccc(C)c(Cn2c(=O)n(CC3CCC(C(=O)N4CCOCC4)CC3)c(=O)c3sccc32)c1 (stereo unspecified)	n	x	n	n	x
Cc1ccc(-n2c(=S)[nH]c3sc4c(c3c2=O)CCC4)cc1	n	n	n	n	7.9µM
Cc1cc(O)ccc1Nc1nc(-c2cccs2)cs1	14µM	n	n	25µM[quencher]	n
C=CCn1c(N)c(C(=O)NCC2CCCO2)c2nc3ccccc3nc21 (stereo unspecified)	n	x	n	n	n
CCc1ccccc1N1CC(c2nc3ccccc3n2CCCOc2ccc(Cl)cc2)CC1=O (stereo unspecified)	u	x	n	n	x
CC(C)=CCCC1(C)C=Cc2c(c(C)cc3c2[nH]c2cc(O)ccc23)O1 (stereo unspecified)	28.2µM	x	u	5.01µM[quencher]	u
N#CC1=C(N)n2c(s/c(=C\c3cccs3)c2=O)=C(C#N)C1c1cccs1 (stereo unspecified)	u	x	n	n	n
COc1ccc(C(=O)c2ccccc2)c2c(O)ccc(C(=O)c3ccccc3)c12	u	n	n	u	u
O=C(NCCn1cc(SCc2ccc(Br)cc2)c2ccccc21)c1cccs1	u	x	n	u	x
COC(=O)c1c(-c2cccs2)csc1NC(=O)c1ccc(Cl)cc1	13µM	x	u	n	x
COc1cc(/C=N/N=C2/C(=O)Nc3ccccc32)cc(OC)c1O	11µM	n	u	u	n
COc1cc(/C=C2\SC(c3ccc(C)cc3)=NC2=O)cc(OC)c1OC	14.1µM	n	u	n	n
COc1ccc(-c2[nH]nc3c2C(c2ccc(OC(=O)N4CCOCC4)cc2)C(C#N)=C(N)O3)cc1 (stereo unspecified)	u	n	u	u	13µM
CC(=Nc1ccc(O)cc1)c1sc2ccccc2c1O	4.5µM	n	n	u	n
COc1ccc(-c2[nH]c(-c3ccccc3)nc2SCC(=O)Nc2ccc3c(c2)OCCO3)cc1	u	x	u	8.9µM[quencher]	x
O=C(Nc1nc(-c2ccccc2)c(C(=O)c2ccccc2)s1)c1ccc(S(=O)(=O)N2CCCC2)cc1	n	n	u	u	6.3µM
COc1ccc(-c2ccc3c(N)c(C(=O)Nc4ccc(C)cc4C)sc3n2)cc1OC	u	x	n	8.9µM[quencher]	x
COc1cccc(CN(Cc2ccco2)c2cnc(S(C)(=O)=O)nc2C(=O)Nc2cccc(Cl)c2C)c1	n	x	n	n	x
N#CC1=C(N)NC(SCc2ccc(F)cc2)=C(C#N)C12CCCCC2	n	n	u	17.8µM[quencher]	n
Cc1ccccc1N=C1NC(=O)/C(=C/c2cccn2C)S1	u	x	n	n	u
CCOc1cccc(CNn2cnnc2)c1OCc1ccccc1Cl	n	n	n	n	n
COc1cccc(-c2cn3nc4c(nc3n2)CCCC4)c1	14µM	10µM	u	n	n
O=C(Cn1c(-c2cccs2)cc2cc(F)ccc21)N1CCN(c2ccccc2)CC1	n	x	n	n	x
C=CCC1C=CC(Oc2ccc(OC)cc2)C(COC(=O)c2ccc(Br)cc2)O1 (stereo unspecified)	n[11.5 µM]	x	n[11.6 µM]	n[11.6 µM]	x
SMILES	Tau ThT inhib	KinaseGlo FLuc	Tau FP inhib	Tau fluor cs	NPSR antag
Cc1ccc(NC(=O)C(Cc2c[nH]c3ccccc23)NC(=O)OCC(C)C)cc1 (stereo unspecified)	n	x	n	20µM[quencher]	x
Cc1ccc(C(=O)Nc2ccc3c(c2)OCO3)cc1NC(=O)c1ccco1	u	n	n	n	n
CCN(CC)C(=O)c1sc(NC(=O)c2nc3ncccn3n2)c(C(=O)OC)c1C	n	x	n	n	x
CCn1c(=N)n(CCOc2ccc(Br)cc2)c2ccccc21	n	x	n	n	x
CC(=O)c1ccc(Nc2ccc3cc(S(=O)(=O)N4CCCC4)ccc3n2)cc1	n	x	22µM	11µM[quencher]	x
Cc1cccc(C(C)C)c1NC(=O)c1ccc2c(c1)CCN2S(C)(=O)=O	n	x	n	n	x
O=C(CSc1nc2ccccc2c(=O)n1-c1ccc(F)cc1F)c1c[nH]c2ccccc12	u	n	28µM	u	n
Cc1cc(C)nc(NC(N)=NCCc2c[nH]c3ccccc23)n1	n	n	n	n	n
COc1cc([C@@H]2c3cc4c(cc3[C@@H](O)[C@H]3COC(=O)[C@H]23)OCO4)cc(OC)c1O[Si](C)(C)C(C)(C)C	n	x	u	n	10µM
COc1cc(OC)c(NC(=O)N2CC=C(c3c[nH]c4ccccc34)CC2)cc1Cl	u	x	u	7.9µM[quencher]	x
COc1cc(OC)cc(C(=O)Nc2ccc(-c3nc4cc(C(C)C)ccc4o3)cc2)c1	n	x	u	u	x
CC1(C)Cc2c(c(N3CCOCC3)nc3snc(Br)c23)CO1	u	n	n	n	n
COc1cc(OC)c(NC(=O)c2ccco2)cc1Cl	n	n	n	n	n
COc1ccc(C(=O)N2CCC[C@@]3(CCN(c4ccccc4)C3)C2)cc1	x	n	x	x	x
COc1ccc(NC(=O)c2c(N)no[n+]2[O-])cc1	n	n	n	n	n
C=CCN1C(=O)N/C(=C/c2ccc(C)o2)C1=O	25µM	n	u	n	n
CC(C)(C)OC(=O)N1CCC(c2c(C(=O)N3CCN(c4ncccn4)CC3)cnn2-c2ccc(F)cc2)CC1	n	x	n	n	x
Cc1cc(C)c2c(=O)n(CC(=O)N3CCC(Cc4ccccc4)CC3)sc2n1	13µM	n	11µM	n	n
O=C1C(Cl)=C(NCCN2CCOCC2)C(=O)c2ncccc21	12.6µM	n	u	u	x
CNc1nc(-c2ccccn2)nnc1-c1ccccc1	n	n	n	n	n
O=C1C=CC2=C3c4cc(O)c(O)cc4C[C@@]3(O)COC2=C1	8.91µM	n	u	u	x
O=C(N/N=C/c1ccc(N2CCOCC2)cc1)c1ccccn1	14µM	x	n	n	n
O=[N+]([O-])c1cccc(N/N=C/c2cccc3ccccc23)c1	u	n	n	8.9µM[quencher]	n
OC(CNc1ccccc1)COc1ccc(OCC(O)CNc2ccccc2)cc1 (stereo unspecified)	2.8µM	n	n	10µM[quencher]	n
CCc1ccc2n(-c3ccc(OC)cc3)c([S-])c(C(=O)Nc3cc(C)cc(C)c3)[n+]2c1	n	x	n	n	10µM
SMILES	Tau ThT inhib	KinaseGlo FLuc	Tau FP inhib	Tau fluor cs	NPSR antag
Cc1c(C(=O)N2CCCC2)oc2c1-c1nn(CC(=O)NCc3ccccc3Br)cc1CC2	n	x	n	n	x
Nc1[nH]n(-c2ccccc2)c(=O)c1N=Nc1ccccc1	2.5µM	x	n	5µM[quencher]	n
Clc1cccc(Cl)c1/C=C/c1nc2ccccc2[nH]1	n	n	u	u	n
Cc1nn(CC(=O)Nc2ccccc2F)c(=O)c2c(C)n(-c3ccc(Cl)cc3)nc12	n	x	n	n	x
CC1=NOC(=O)/C1=C\c1ccc(-c2cc(Cl)ccc2Cl)o1	u	n	n	n	10µM
O=C(Nc1cccc(Cl)c1)Nc1sccc1-c1nc2ccccc2s1	u	x	u	14µM[quencher]	n
COc1ccc(NC(=O)c2c(NCc3cccs3)sc3c2CCCC3)cc1	u	x	n	u	x

Assay outcomes from PubChem BioAssay.
